# Measured values as given in the supplement of paper PMC6555819.
# Legend:
# Assay in all cases: PBM binding z-score (relative to random genomic background probes); higher = stronger binding; sequences stand for … in GC…GCGATTGACAGCGTAGAATGAAGG
# [1] = system: PPARg:RXRa DBDmut IVT, anti-RXR (DBD mutation: RXRa K156A/R161A, NR concentration 270 nM, RXRa partner concentration 90 nM)
# Outline: (§1)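 On custom Agilent 4×180K arrays, double-stranded probes with 34-nt variable regions carried direct-repeat seeds, single-nucleotide variants, half-site ablations or random human genomic background. Ligand-free nuclear receptor dimers were applied for 1 h, and binding was read with antibodies against each partner (one per run). Binding z-scores come from regression-normalized fluorescence, with the random background probes as reference.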
# [2] = system: PPARg:RXRa IVT, anti-PPARg (NR concentration 270 nM, RXRa partner concentration 90 nM)
# Outline: as §1
# [3] = system: PPARg DBDmut:RXRa IVT, anti-PPARg (DBD mutation: PPARg1 K132A/R137A, NR concentration 270 nM, RXRa partner concentration 90 nM)
# Outline: as §1
# [4] = system: PPARg DBDmut IVT, anti-PPARg (DBD mutation: PPARg1 K132A/R137A, NR concentration 270 nM)
# Outline: as §1
# [5] = system: PPARg homodimer (NR concentration 180 nM)
# Outline: as §1
# [6] = system: PXR:RXRa (NR concentration 270 nM, RXRa partner concentration 90 nM)
# Outline: as §1
# [7] = system: PXR homodimer (NR concentration 270 nM)
# Outline: as §1
# [8] = system: RARa:RXR (NR concentration 270 nM, RXRa partner concentration 90 nM)
# Outline: as §1
# [9] = system: RARa homodimer (NR concentration 270 nM)
# Outline: as §1
# [10] = system: RARb:RXRa (NR concentration 270 nM, RXRa partner concentration 90 nM)
# Outline: as §1
# [11] = system: RARb homodimer (NR concentration 270 nM)
# Outline: as §1
# [12] = system: RARg:RXRa (NR concentration 270 nM, RXRa partner concentration 90 nM)
# Outline: as §1
# [13] = system: RARg homodimer (NR concentration 270 nM)
# Outline: as §1
# [14] = system: RXRa DBDmut IVT, anti-RXR (DBD mutation: RXRa K156A/R161A, NR concentration 90 nM)
# Outline: as §1
# [15] = system: RXRa homodimer (NR concentration 180 nM)
# Outline: as §1
# [16] = system: THRa:RXRa (NR concentration 90 nM, RXRa partner concentration 90 nM)
# Outline: as §1
# [17] = system: THRa homodimer (NR concentration 90 nM)
# Outline: as §1
# [18] = system: VDR:RXRa (NR concentration 270 nM, RXRa partner concentration 90 nM)
# Outline: as §1
# [19] = system: VDR homodimer (NR concentration 270 nM)
# Outline: as §1
Sequence,PBM binding z-score [1],PBM binding z-score [2],PBM binding z-score [3],PBM binding z-score [4],PBM binding z-score [5],PBM binding z-score [6],PBM binding z-score [7],PBM binding z-score [8],PBM binding z-score [9],PBM binding z-score [10],PBM binding z-score [11],PBM binding z-score [12],PBM binding z-score [13],PBM binding z-score [14],PBM binding z-score [15],PBM binding z-score [16],PBM binding z-score [17],PBM binding z-score [18],PBM binding z-score [19]
ATATGTAGGTTAAGGGTCTTTCAGGTTGGTTCGC,7.78,7.16,1.06,1.67,2.46,1.45,1.1,1.64,1.86,1.55,1.78,1,0.853,0.724,1.96,1.54,1.44,1.79,1.64
CTACCAAGGTGAACAAGGTCGTTGAGTACTATTC,2.21,2.45,-0.822,-0.624,0.759,3.07,6.86,2.48,0.402,2.24,2.27,1.92,1.43,1.64,2.39,3.28,1.83,6.19,3.27
TCATATAGGTAAACAGGGGAAAGTCCGTAAGTTA,4.67,3.46,1.62,0.87,1.18,0.921,0.414,1.21,0.805,0.676,0.507,0.245,0.0765,1.97,0.978,0.404,0.286,1.06,0.312
ACAGACATGTGAGTGAAGGTAACTCAGCTGGACG,-0.459,-0.467,-0.0972,-0.0853,-0.419,-0.554,-0.383,-0.531,-0.221,-0.157,-0.584,0.0591,0.117,-0.191,0.317,-0.00314,-0.488,-0.252,-0.512
CCGACTGGGGCATAAGGTTACCATGAGCCAGCCC,2.64,3.31,-0.794,-1.56,0.331,0.16,-0.667,1.16,0.564,1.55,1.89,1.81,0.826,-0.562,1.32,2.05,1.17,0.177,-0.247
CGTCCAAGATCATAGGAGGTCAGTGAAGACAGAT,0.389,1.23,0.673,0.577,1.4,2.93,0.844,2.62,0.513,2.25,3.26,2.22,2.22,0.36,2.03,3.98,0.538,2.63,1.21
CAAACTAGGTCAAGGTCAAAGTGGGTTTGTGCCA,8.63,8.56,2.16,1.39,3.95,5.56,2.52,5.18,1.68,5.14,5.23,5.95,6.67,3.05,5.78,4.34,3.93,5.74,5.14
ACCTCTAGGTAAGACTCAGTTCAGTGAAGAACGC,1.32,0.243,-0.124,-0.421,0.121,0.405,0.515,0.112,-0.37,-0.0918,0.0203,-0.0549,-0.0332,0.371,-0.0186,0.243,0.088,0.00811,0.678
CGTCAAAATTCAACTAAGGTAACGTAAAGCACGC,-0.174,0.543,0.555,1.22,-0.0431,0.326,0.413,1.71,1.69,0.577,0.445,0.33,0.586,0.407,0.529,2.94,1.75,,0.233
CCTGCGAGGTCAATGGTCAGCTAAAGCAGCTCGC,3.45,3.93,1.18,-0.453,2.42,4.55,0.99,4.6,0.55,5.07,4.2,6.01,5.99,4.37,5.95,3.8,2.37,4.73,3.63
CCTAGCAGGTCAGGGTCACTCAAGCATTTCGCTT,3.35,4,-0.304,-1.12,2.56,3.91,0.115,4.5,0.487,4.2,4.32,5.02,5.1,1.94,5.24,3.71,1.83,4.13,2.32
CCTATTAGTTGACCATAACGGCAACCGAAGCTCG,0.934,0.243,0.836,1.13,2.08,0.499,1.25,0.72,2.49,0.584,1.01,0.618,0.817,0.595,0.625,0.388,0.93,0.7,1.08
TCTGCTAGGTCAACGATGGGCAGCTAATCTGCTA,4.14,4,1.49,-0.401,0.59,0.836,-1.21,1.73,-1.18,4.19,2.74,3.94,5.25,0.549,2.44,2.63,0.424,0.993,-0.398
GCTAGCAGGCCATTTGGGTCACTCGATGACGGGC,2.18,2.18,-0.31,-1.28,-0.101,0.388,-0.29,0.794,-0.742,1.39,1.9,0.925,1.25,0.253,0.666,1.66,0.48,0.762,0.416
CGAAATAGGTCATTGACAGGACAGTGAATAGTAA,7.51,7.87,3.54,2.18,3.02,3.03,0.444,4.06,1.24,4.3,3.34,5.81,4.98,2.23,4.21,3.01,0.329,3.26,1.15
